ChEMBL document CHEMBL5308504, “Tm Shift (DSF) assay results for EUbOPEN Chemogenomics Library” (2023)
Where “and” joins values, the source holds several entries; their conditions need not be identical. Equal values may be shown once.

Key:
Conditions in all cases: Compound concentration 20.0 uM, Protein concentration 2.0 uM, Result type QC Liability
[1] = biological target: Tyrosine-protein kinase ABL1 (Homo sapiens) (UniProt P00519)
[2] = biological target: Cyclin-dependent kinase 2 (Homo sapiens) (UniProt P24941)
[3] = biological target: Casein kinase I isoform delta (Homo sapiens) (UniProt P48730)
[4] = biological target: Glycogen synthase kinase-3 beta (Homo sapiens) (UniProt P49841)
[5] = biological target: Mitogen-activated protein kinase 1 (Homo sapiens) (UniProt P28482)
[6] = biological target: T1, Aurora kinase A (Homo sapiens) (UniProt O14965)
T1 sequence (whole entry): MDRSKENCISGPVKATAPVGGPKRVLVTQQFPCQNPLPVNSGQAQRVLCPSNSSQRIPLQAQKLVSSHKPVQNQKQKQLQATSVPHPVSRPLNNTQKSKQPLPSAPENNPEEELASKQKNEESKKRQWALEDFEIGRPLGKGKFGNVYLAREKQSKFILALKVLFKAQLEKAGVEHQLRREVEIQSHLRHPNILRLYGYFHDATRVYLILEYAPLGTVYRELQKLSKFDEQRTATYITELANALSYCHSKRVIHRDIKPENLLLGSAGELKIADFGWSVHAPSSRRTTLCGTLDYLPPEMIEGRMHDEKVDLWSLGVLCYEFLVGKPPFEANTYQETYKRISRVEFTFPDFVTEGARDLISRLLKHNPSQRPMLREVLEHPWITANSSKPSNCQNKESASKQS

Tyrosine-protein kinase ABL1 (Homo sapiens), sequence (P00519 whole entry): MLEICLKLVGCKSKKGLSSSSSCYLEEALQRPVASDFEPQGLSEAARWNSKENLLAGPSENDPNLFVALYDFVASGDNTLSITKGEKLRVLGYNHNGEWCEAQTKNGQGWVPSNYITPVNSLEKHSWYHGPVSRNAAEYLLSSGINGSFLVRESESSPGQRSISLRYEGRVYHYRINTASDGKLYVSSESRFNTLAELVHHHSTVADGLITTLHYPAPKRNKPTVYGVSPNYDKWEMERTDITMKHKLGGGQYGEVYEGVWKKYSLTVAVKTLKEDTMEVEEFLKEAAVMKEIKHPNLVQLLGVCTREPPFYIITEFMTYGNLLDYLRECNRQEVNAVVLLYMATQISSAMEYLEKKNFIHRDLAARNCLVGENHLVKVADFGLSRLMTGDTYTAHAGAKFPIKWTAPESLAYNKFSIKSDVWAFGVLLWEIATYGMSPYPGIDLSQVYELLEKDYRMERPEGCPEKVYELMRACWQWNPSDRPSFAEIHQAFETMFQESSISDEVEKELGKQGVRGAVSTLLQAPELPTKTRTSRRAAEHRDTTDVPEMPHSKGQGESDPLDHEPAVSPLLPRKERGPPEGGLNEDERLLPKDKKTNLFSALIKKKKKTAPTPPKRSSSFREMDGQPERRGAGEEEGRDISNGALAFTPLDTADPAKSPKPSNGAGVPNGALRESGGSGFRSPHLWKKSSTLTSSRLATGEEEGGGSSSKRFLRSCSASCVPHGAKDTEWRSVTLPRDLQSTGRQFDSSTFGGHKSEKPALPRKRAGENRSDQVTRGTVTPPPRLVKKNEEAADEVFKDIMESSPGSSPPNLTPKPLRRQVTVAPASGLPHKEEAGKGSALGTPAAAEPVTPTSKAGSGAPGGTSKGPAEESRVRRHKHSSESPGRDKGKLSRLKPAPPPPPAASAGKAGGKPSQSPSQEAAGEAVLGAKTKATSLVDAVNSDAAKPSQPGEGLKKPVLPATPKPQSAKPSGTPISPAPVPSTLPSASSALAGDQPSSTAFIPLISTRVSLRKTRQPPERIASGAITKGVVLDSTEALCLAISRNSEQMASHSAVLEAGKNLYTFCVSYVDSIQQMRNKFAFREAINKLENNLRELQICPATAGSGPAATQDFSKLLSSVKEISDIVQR
Casein kinase I isoform delta (Homo sapiens), sequence (P48730 whole entry, looked up, canonical isoform): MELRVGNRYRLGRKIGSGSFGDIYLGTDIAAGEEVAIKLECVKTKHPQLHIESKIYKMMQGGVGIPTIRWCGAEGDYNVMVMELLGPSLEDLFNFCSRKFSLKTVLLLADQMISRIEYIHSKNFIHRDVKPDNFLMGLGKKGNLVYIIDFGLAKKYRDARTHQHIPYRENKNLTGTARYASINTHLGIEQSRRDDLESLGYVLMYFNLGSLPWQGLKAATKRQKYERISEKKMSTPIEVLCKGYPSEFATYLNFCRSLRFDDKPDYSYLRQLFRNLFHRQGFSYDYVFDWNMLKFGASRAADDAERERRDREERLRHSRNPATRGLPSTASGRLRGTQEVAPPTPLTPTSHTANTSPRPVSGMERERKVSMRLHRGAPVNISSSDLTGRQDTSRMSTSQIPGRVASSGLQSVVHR
Glycogen synthase kinase-3 beta (Homo sapiens), sequence (P49841 whole entry, looked up): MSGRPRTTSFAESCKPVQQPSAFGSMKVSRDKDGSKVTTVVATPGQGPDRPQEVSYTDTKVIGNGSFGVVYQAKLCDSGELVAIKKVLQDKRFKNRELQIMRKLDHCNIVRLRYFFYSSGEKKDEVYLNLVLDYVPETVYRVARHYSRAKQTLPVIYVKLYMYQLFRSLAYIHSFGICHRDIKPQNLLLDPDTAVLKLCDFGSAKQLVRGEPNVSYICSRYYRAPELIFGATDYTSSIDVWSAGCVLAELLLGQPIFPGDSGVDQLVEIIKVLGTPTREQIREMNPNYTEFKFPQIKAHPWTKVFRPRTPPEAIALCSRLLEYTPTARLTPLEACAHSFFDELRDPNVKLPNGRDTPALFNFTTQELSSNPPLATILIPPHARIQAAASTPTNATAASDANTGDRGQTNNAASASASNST
Mitogen-activated protein kinase 1 (Homo sapiens), sequence (P28482 whole entry): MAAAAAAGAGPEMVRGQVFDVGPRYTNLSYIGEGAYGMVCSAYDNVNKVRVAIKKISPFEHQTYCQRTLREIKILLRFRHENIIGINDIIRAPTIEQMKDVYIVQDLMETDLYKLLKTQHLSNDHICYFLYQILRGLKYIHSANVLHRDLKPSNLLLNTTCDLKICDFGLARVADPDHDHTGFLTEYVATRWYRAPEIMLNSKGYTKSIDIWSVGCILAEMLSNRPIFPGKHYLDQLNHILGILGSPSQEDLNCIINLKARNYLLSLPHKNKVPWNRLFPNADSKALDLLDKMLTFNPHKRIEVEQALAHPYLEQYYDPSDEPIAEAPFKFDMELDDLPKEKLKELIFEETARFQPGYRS

| Compound | ΔTm [1] | ΔTm [2] | ΔTm [3] | ΔTm [4] | ΔTm [5] | ΔTm [6] |
| --- | --- | --- | --- | --- | --- | --- |
| COc1cc2ncnc(Nc3ccc(F)c(Cl)c3)c2cc1OCCN(C)C[C@H](C)O | 2.95 °C | 0.34 °C | 1.99 °C | -0.21 °C | 0.43 °C | 0.41 °C |
| CC1CCN(C(=O)[C@@H](CCn2cccc2C#N)NS(=O)(=O)c2cccc3[nH]ccc23)CC1 | 0.25 °C | 0.59 °C | 0.33 °C | -0.44 °C | -8.81 °C | 0.05 °C |
| CN[C@@H](C)C(=O)N[C@H](C(=O)N1CCC[C@H]1C(=O)N[C@@H]1CCCc2ccccc21)C1CCCCC1 | 0.2 °C | 0.07 °C | 1.13 °C | -0.99 °C | 0.48 °C | -0.97 °C |
| CC(C)Nc1ncnc2cc(OCc3cccc([S@@](C)(=N)=O)c3)c(Br)cc12 | 2.87 °C | 0.49 °C | 1.35 °C | -0.51 °C | -0.37 °C | 4.25 °C |
| CC(C)(C)C(=O)NCc1ccc(Cl)c(C(=O)Nc2ncc[nH]2)c1 | 0.08 °C | 0.44 °C | -0.14 °C | 0.45 °C | -0.01 °C | -0.18 °C |
| CO[C@H]1CC[C@H](N(c2cc(F)c(Oc3ncc(Cn4nccn4)cc3C(F)(F)F)cc2C(=O)O)C(=O)[C@H]2CC[C@H](C)CC2)CC1 | -0.55 °C | -0.98 °C | -0.04 °C | -1.43 °C | 0.48 °C | -0.75 °C |
| CC(=O)Nc1nc(CN2CCC[C@H](Cc3cc(C)nc(C)c3)C2)cs1 | 0.19 °C | 0 °C | 0.1 °C | -0.34 °C | 0.5 °C | 0.28 °C |
| CN(CCCCCCC1=C(c2cc(F)cc(F)c2)CCCc2cc(O)ccc21)CCCCS(=O)(=O)CCCC(F)(F)F | -0.9 °C | -0.47 °C | 0.28 °C | 0 °C | -9.1 °C | 0.84 °C |
| CC(C)c1cnc(NC(=O)Cc2ccccc2)s1 | 1.04 °C | 4.66 °C | 2.55 °C | 3.64 °C | 0.91 °C | -0.53 °C |
| Cc1cc(CN)cc(C)c1-c1ncn(C)c1-c1ccnc2cc(F)ccc12 | -0.08 °C | 0.32 °C | 0.37 °C | -0.11 °C | 0.29 °C | 0.25 °C |
| CN1CC(=O)N(C)c2cnc(Nc3ccc(NC(=O)Nc4cccc(C(=O)O)c4)cc3)nc21 | 0.56 °C | -0.17 °C | 0.58 °C | 1.43 °C | 0.43 °C | 2 °C |
| O=C(O)C[C@H]1CCn2c1c(Sc1ccc(Cl)cc1)c1ccc(F)cc12 | -1 °C | -1.1 °C | -0.47 °C | 0 °C | -0.38 °C | -0.18 °C |
| CC(=O)N(CCN(C)C)c1ccc(N/C(=C2\C(=O)Nc3cc(Cl)ccc32)c2ccccc2)cn1 | 8.38 °C | 3.16 °C | 2.87 °C | 11.3 °C | 0.38 °C | 7.54 °C |
| CCN1CCN(Cc2ccc(C(=O)Nc3ccc(C)c(Oc4ccc5c(c4)CC(=O)N5)c3)cc2C(F)(F)F)CC1 | 12.9 °C | 0.01 °C | 0.95 °C | 0.8 °C | 0.26 °C | -1.25 °C |
| CN1CCN(C(=O)c2ccc3cc2OCCOCCNc2ccn4ncc-3c4n2)CC1 | 1.92 °C | 0.81 °C | 0.3 °C | 0 °C | 0.5 °C | 3.85 °C |
| CC[C@@H](CO)Nc1nc(Nc2cccc(NC(=O)C(C)(C)C)c2)ncc1F | 1.74 °C | 1.9 °C | 0.38 °C | 3.34 °C | 0.54 °C | 9.07 °C |
| Cc1cc(C)nc(Nc2ncc(C(=O)NCCc3c(C)[nH]c4ccccc34)cn2)c1 | -0.23 °C | 0.75 °C | -0.55 °C | -2.26 °C | -0.02 °C | 0.27 °C |
| CN(C)C(=O)Cn1cc(-c2ccc(-c3nnc4ccccn34)cc2)cn1 | -0.4 °C | 0.44 °C | 0.44 °C | -0.7 °C | 0.27 °C | -0.04 °C |
| O=C(O)CCCc1cc2cc(Cl)ccc2n1S(=O)(=O)c1ccc2ncsc2c1 | 0.34 °C | 0.24 °C | 1.03 °C | -2.46 °C | 0.26 °C | -0.83 °C |
| CC(=O)c1c(C)c2cnc(Nc3ccc(N4CCN(CCOCCOCCOCCNC(=O)COc5cccc6c5C(=O)N(C5CCC(=O)NC5=O)C6=O)CC4)cn3)nc2n(C2CCCC2)c1=O (stereo not drawn) | -0.65 °C | -0.26 °C | 1.49 °C | 1.18 °C | -1.16 °C | 0.61 °C |
| CC(=O)Nc1cccc(-n2c(=O)n(C3CC3)c(=O)c3c(Nc4ccc(I)cc4F)n(C)c(=O)c(C)c32)c1 | -0.1 °C | 0.48 °C | 0.23 °C | -0.51 °C | 0.29 °C | -0.21 °C |
| Cc1cc(OC2CCS(=O)(=O)CC2)cc(C)c1-c1cccc(COc2ccc(C(=O)O)c(F)c2)c1 | 0.14 °C | -1.08 °C | 0.23 °C | -0.54 °C | 0.7 °C | -1.19 °C |
| COc1ccc(C(=O)N[C@H](C)c2cccc(C(=O)Nc3nc4c(s3)CN(C)CC4)c2)cc1C | 0.22 °C | 0.42 °C | 0.41 °C | -0.51 °C | 0.45 °C | 0.16 °C |
| CS(=O)(=O)c1cc(C2(NC(=O)c3cncc4c3cnn4-c3ccc(F)cc3)CC2)ccn1 | 0.11 °C | 0.77 °C | 0.73 °C | -0.04 °C | -0.47 °C | 0.05 °C |

| Compound | ΔTm [1] | ΔTm [2] | ΔTm [3] | ΔTm [4] | ΔTm [5] | ΔTm [6] |
| --- | --- | --- | --- | --- | --- | --- |
| O=c1cc(C2CCNCC2)n2nc3cccc(Cl)c3c2[nH]1 | 0.46 °C | -0.11 °C | 0.7 °C | 0.46 °C | 0 °C | -0.12 °C |
| c1ccc2c(-c3coc4cc(-c5ccc(N6CCNCC6)cc5)cnc34)ccnc2c1 | 3.66 °C | -0.03 °C | 1.09 °C | -0.47 °C | 0 °C | -0.46 °C |
| COc1ccccc1N1CCN(c2ncnc3c2cnn3-c2ccccc2)CC1 | 0.32 °C | -0.17 °C | 0.84 °C | -0.28 °C | -0.07 °C | -0.16 °C |
| Cc1ccc(NS(=O)(=O)c2ccc3c(c2)C2C=CCC2C(c2ccc(C(=O)O)cc2)N3)cc1C (stereo not drawn) | -0.61 °C | 1.5 °C | 0.36 °C | -1.27 °C | -3.84 °C | -2.29 °C |
| COc1ncc(-c2cc(-c3ncc(CN4C[C@@H](C)O[C@@H](C)C4)o3)c3cn[nH]c3c2)cc1NS(C)(=O)=O | 0.42 °C | 0.2 °C | 0.38 °C | -0.36 °C | 0.18 °C | 1.26 °C |
| CNc1nc(-c2ccc3c(N)n[nH]c3c2)cc(N2C[C@@H](C(=O)NC3CCCCC3)CC[C@H]2C)n1 | 0.49 °C | -0.54 °C | 0.18 °C | 0.25 °C | 0.38 °C | 2.89 °C |
| O=C(Nc1ccc(C(O)(C(F)(F)F)C(F)(F)F)cc1)c1ccc(C(F)(F)F)cc1 | 0.76 °C | 1.61 °C | 1.47 °C | -0.34 °C | 0.19 °C | 0 °C |
| O=C(CNC(=O)c1ccc(-c2ccccc2)cc1)NC1CCCc2ccccc21 (stereo not drawn) | 0.75 °C | -0.06 °C | -1.78 °C | -2.76 °C | 0.17 °C | -1.46 °C |
| CN(C)C(=O)c1sc2nc(N3CCC(S(C)(=O)=O)CC3)cc(C(F)(F)F)c2c1N | -0.62 °C and 1 °C | 0.58 °C and 0.19 °C | 0.2 °C and 0.17 °C | -0.24 °C and -0.54 °C | -0.76 °C and 0.56 °C | -0.67 °C and 0 °C |
| Cc1nccc(COC(=O)N2C[C@@H]3[C@@H](CNC(=O)c4ccc5[nH]nnc5c4)[C@@H]3C2)n1 | -0.16 °C | 0.19 °C | 0.34 °C | 0.22 °C | 0.26 °C | -0.07 °C |
| CCOC(=O)c1ccc(CN(Cc2ccc(-c3cccc(S(C)(=O)=O)c3)cc2)S(=O)(=O)c2c(C)cc(C)cc2C)o1 | -2.07 °C | -2 °C | -1.52 °C | -0.28 °C | -3 °C | -3.1 °C |
| CC1CCN(c2ccnc(NCc3cn(C)cn3)n2)CC1 | -1.33 °C | 0.15 °C | 0.29 °C | -0.33 °C | 0.75 °C | -0.52 °C |
| CC(=O)c1ccc2c(c1)/C(=C(/Nc1cccc(C#N)c1)c1ccc3c(c1)OCCO3)C(=O)N2 | 6.24 °C | 5.79 °C | 1.02 °C | 12 °C | 0.75 °C | 4.32 °C |
| CCCCOc1c(C(=O)c2c(F)cc(C)cc2F)c[nH]c2nncc1-2 | 0.35 °C | 2.95 °C | 0.13 °C | 0.42 °C | 0.05 °C | 0.96 °C |
| NC(=O)OC[C@H](NC(=O)Cn1nc(-c2ccc(Cl)cc2)n(C[C@H](O)C(F)(F)F)c1=O)c1cccc(C(F)(F)F)c1 | 1.4 °C | 1.62 °C | 0.82 °C | 2.1 °C | 1.35 °C | 0.82 °C |
| O=S(=O)(Nc1ccc(C(O)(C(F)(F)F)C(F)(F)F)cc1)c1cccs1 | 0.41 °C | 0.73 °C | 0.38 °C | -0.54 °C | 1.04 °C | 0.57 °C |
| O=C(O)c1cc2cc(Cc3cccnc3)ccc2o1 | 0.65 °C | 0.63 °C | 0.07 °C | 0.46 °C | -0.29 °C | -0.17 °C |
| O=C(O)[C@]1(Cc2cccc(Nc3nccs3)n2)CC[C@@H](Oc2cccc(Cl)c2F)CC1 | 17.2 °C | 5.36 °C | 1.53 °C | 8.49 °C | 1.32 °C | 25.4 °C |
| COc1cc(-c2cc([C@H](O)C3CC3)n3ncnc(N)c23)ccc1CO | 9.08 °C | 0.4 °C | 4.52 °C | 0.91 °C | 0.82 °C | 1.06 °C |
| CN[C@@H]1CC[C@@H](c2ccc(Cl)c(Cl)c2)c2ccccc21 | -0.02 °C | 0.01 °C | 0.01 °C | -0.7 °C | 0 °C | -0.47 °C |
| O=C(Nc1ccc(Cl)c(-c2ccccn2)c1)c1cccc(COc2ccc(Br)cc2CNCCO)c1 | 0.35 °C | -0.21 °C | 0.55 °C | -0.89 °C | -0.69 °C | -0.51 °C |
| Cc1cccc(-c2[nH]c(CNc3ccccc3F)nc2-c2ccc3ncnn3c2)n1 | 3.23 °C | 0.92 °C | 1.1 °C | -0.02 °C | 0.92 °C | 0.8 °C |
| CC(C)(O)c1coc(S(=O)(=O)NC(=O)Nc2c3c(cc4c2CCC4)CCC3)c1 | 0.65 °C | 1.24 °C | 0.37 °C | 0.29 °C | 0.43 °C | 0.25 °C |
| CCO[C@H](COc1ccc(C(F)(F)F)cc1)CSc1ccc(OCC(=O)O)c(C)c1 | 0.26 °C | 0.43 °C | 0.11 °C | -0.41 °C | 0.32 °C | -1.04 °C |
